# The sample as a whole holds a higher share of the strongest signals than the screen did.
# B1: SAOUHSC 00176 (Staphylococcus aureus) (protein)
# chain: MSKILKCITLAVVMLLIVTACGPNRSKEDIDKALNKDNSKDKPNQLTMWVDGDKQMAFYKKITDQYTKKTGIKVKLVNIGQNDQLENISLDAPAGKGPDIFFLAHDNTGSAYLQGLAAEIKLSKDELKGFNKQALKAMNYDNKQLALPAIVETTALFYNKKLVKNAPQTLEEVEANAAKLTDSKKKQYGMLFDAKNFYFNYPFLFGNDDYIFKKNGSEYDIHQLGLNSKHVVKNAERLQKWYDKGYLPKAATHDVMIGLFKEGKVGQFVTGPWNINEYQETFGKDLGVTTLPTDGGKPMKPFLGVRGWYLSEYSKHKYWAKDLMLYITSKDTLQKYTDEMSEITGRVDVKSSNPNLKVFEKQARHAEPMPNIPEMRQVWEPMGNASIFISNGKNPKQALDEATNDITQNIKILHPSQNDKKGD
# What was measured:
# Experiment in all cases: glycan array binding signal (z-score within array); higher = stronger binding
# Settings in all cases: glycan notation: IUPAC condensed, linker removed
# [1] = biological target: Fuc(a1-2)Gal(b1-4)GlcNAc(b1-2)Man(a1-3)[Fuc(a1-2)Gal(b1-4)GlcNAc(b1-2)Man(a1-6)]Man(b1-4)GlcNAc(b1-4)[Fuc(a1-6)]GlcNAc
# Outline: (§1)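 Negative Z-scores can be read as non-binding. The Z-score is calculated within each array and then averaged across arrays of one protein sequence at different concentrations or buffers and across linkers. Arrays, 3228 in all, were curated from the Consortium for Functional Glycomics database and kept only where the protein sequence was available.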
# [2] = biological target: Fuc(a1-2)Gal(b1-4)[Fuc(a1-3)]GlcNAc(b1-2)[Fuc(a1-2)Gal(b1-4)[Fuc(a1-3)]GlcNAc(b1-4)]Man(a1-3)[Fuc(a1-2)Gal(b1-4)[Fuc(a1-3)]GlcNAc(b1-2)Man(a1-6)]Man(b1-4)GlcNAc(b1-4)GlcNAc
# Outline: as §1
# [3] = biological target: Fuc(a1-3)[Gal3S(b1-4)]GlcNAc
# Outline: as §1
# [4] = biological target: Fuc(a1-3)[Gal3S(b1-4)]GlcNAc6S
# Outline: as §1
# [5] = biological target: Fuc(a1-3)[GalNAc(b1-4)]GlcNAc
# Outline: as §1
# Gal(a1-3)Gal(b1-3)GlcNAc = biological target: Gal(a1-3)Gal(b1-3)GlcNAc
# Outline: as §1
# [6] = biological target: Gal(a1-3)Gal(b1-3)GlcNAc(b1-2)Man(a1-3)[Gal(a1-3)Gal(b1-3)GlcNAc(b1-2)Man(a1-6)]Man(b1-4)GlcNAc(b1-4)GlcNAc
# Outline: as §1
# [7] = biological target: Gal(a1-3)Gal(b1-3)GlcNAc(b1-3)GalNAc
# Outline: as §1
# Gal(a1-4)GlcNAc = biological target: Gal(a1-4)GlcNAc
# Outline: as §1
# Gal(b1-2)Gal = biological target: Gal(b1-2)Gal
# Outline: as §1
# [8] = biological target: Gal(b1-3)GlcNAc(a1-6)Gal(b1-4)GlcNAc
# Outline: as §1
# [9] = biological target: Gal(b1-3)GlcNAc(b1-2)Man(a1-3)[Gal(b1-3)GlcNAc(b1-2)Man(a1-6)]Man(b1-4)GlcNAc(b1-4)GlcNAc
# Outline: as §1
# [10] = biological target: Gal(b1-3)GlcNAc(b1-3)Gal(b1-4)GlcNAc(b1-2)Man(a1-3)[Gal(b1-3)GlcNAc(b1-3)Gal(b1-4)GlcNAc(b1-2)Man(a1-6)]Man(b1-4)GlcNAc(b1-4)GlcNAc
# Outline: as §1
# [11] = biological target: Gal(b1-3)GlcNAc(b1-3)GalNAc
# Outline: as §1
# [12] = biological target: Gal(b1-4)GlcNAc(b1-2)Man(a1-3)Man(b1-4)GlcNAc(b1-4)GlcNAc
# Outline: as §1
# [13] = biological target: Gal(b1-4)GlcNAc(b1-2)Man(a1-3)[Man(a1-6)]Man(b1-4)GlcNAc(b1-4)GlcNAc
# Outline: as §1
# [14] = biological target: Gal(b1-4)GlcNAc(b1-2)[Gal(b1-4)GlcNAc(b1-4)]Man(a1-3)[GlcNAc(b1-4)][Gal(b1-4)GlcNAc(b1-2)Man(a1-6)]Man(b1-4)GlcNAc(b1-4)GlcNAc
# Outline: as §1
# [15] = biological target: Gal(b1-4)GlcNAc(b1-3)Gal(b1-4)GlcNAc(b1-2)Man(a1-3)[Gal(b1-4)GlcNAc(b1-3)Gal(b1-4)GlcNAc(b1-2)Man(a1-6)]Man(b1-4)GlcNAc(b1-4)GlcNAc
# Outline: as §1
# [16] = biological target: Gal(b1-4)GlcNAc(b1-3)Gal(b1-4)GlcNAc(b1-2)[Gal(b1-4)GlcNAc(b1-3)Gal(b1-4)GlcNAc(b1-6)]Man(a1-6)[Gal(b1-4)GlcNAc(b1-3)Gal(b1-4)GlcNAc(b1-2)Man(a1-3)]Man(b1-4)GlcNAc(b1-4)GlcNAc
# Outline: as §1
# [17] = biological target: GalNAc(a1-3)GalNAc(b1-3)Gal(a1-4)Gal(b1-4)GlcNAc
# Outline: as §1
# GalNAc(b1-4)Gal(b1-4)Glc = biological target: GalNAc(b1-4)Gal(b1-4)Glc
# Outline: as §1
# [18] = biological target: GalNAc(b1-4)GlcNAc(b1-3)GalNAc(b1-4)GlcNAc
# Outline: as §1
# GalNAc(b1-4)GlcNAc6S = biological target: GalNAc(b1-4)GlcNAc6S
# Outline: as §1
# GalNAc3S(b1-4)GlcNAc3S = biological target: GalNAc3S(b1-4)GlcNAc3S
# Outline: as §1
# Glc(a1-4)Glc = biological target: Glc(a1-4)Glc
# Outline: as §1
# [19] = biological target: Glc(a1-4)Glc(a1-4)Glc(a1-4)Glc
# Outline: as §1
# [20] = biological target: GlcNAc(b1-3)Gal(b1-3)GalNAc
# Outline: as §1
binder,measurement,setting,value
B1,glycan array binding signal (z-score),[1],0.688
same,glycan array binding signal (z-score),[2],0.546
same,glycan array binding signal (z-score),[3],-0.097
same,glycan array binding signal (z-score),[4],-0.175
same,glycan array binding signal (z-score),[5],-0.119
same,glycan array binding signal (z-score),Gal(a1-3)Gal(b1-3)GlcNAc,-0.106
same,glycan array binding signal (z-score),[6],0.584
same,glycan array binding signal (z-score),[7],-0.107
same,glycan array binding signal (z-score),Gal(a1-4)GlcNAc,-0.034
same,glycan array binding signal (z-score),Gal(b1-2)Gal,-0.068
same,glycan array binding signal (z-score),[8],-0.122
same,glycan array binding signal (z-score),[9],1.06
same,glycan array binding signal (z-score),[10],-0.007
same,glycan array binding signal (z-score),[11],-0.105
same,glycan array binding signal (z-score),[12],-0.068
same,glycan array binding signal (z-score),[13],1.03
same,glycan array binding signal (z-score),[14],0
same,glycan array binding signal (z-score),[15],0.017
same,glycan array binding signal (z-score),[16],0.619
same,glycan array binding signal (z-score),[17],-0.027
same,glycan array binding signal (z-score),GalNAc(b1-4)Gal(b1-4)Glc,0.067
same,glycan array binding signal (z-score),[18],-0.092
same,glycan array binding signal (z-score),GalNAc(b1-4)GlcNAc6S,-0.057
same,glycan array binding signal (z-score),GalNAc3S(b1-4)GlcNAc3S,-0.084
same,glycan array binding signal (z-score),Glc(a1-4)Glc,4.5
same,glycan array binding signal (z-score),[19],23.6
same,glycan array binding signal (z-score),[20],-0.061

# — the supplement of paper PMC8728848
